Assay outcomes as filed in PubChem.
Hits are enriched below; roughly 1.8% of the tested compounds scored in any of these assays.
697 NFkB inh = inhibitors of PMA/ionomycin-induced NF-kB reporter, 697 cells, primary screen, B-cell NF-kB inhibitor project, cell-based, luminescence, uHTS. 697 B-cell NF-kB luciferase reporter, 16 h. inhibition, % at 4 µM. actives 0.33% (n = 330,000); in the data active means inhibition above about 35%
Beta apoptosis = inhibitors of cytokine-induced beta cell apoptosis, primary screen, luminescence; INS-1E cytokine-induced death, ATP luminescence, 48 h; percent of positive-control rescue, neutral wells zero; protection from apoptosis, % (no concentration beside the values); actives 0.8% (n = 300,000); AID 435005, 2010;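 active means Every replicate reaches about 75%, or at least half do and their mean reaches it too, limit read from the data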;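 further: 0% = cytokine-treated negative control wells and 100% = positive control rescue; higher means more ATP so stronger rescue from cytokine killing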
Gli-Sufu antag = Gli-Sufu pathway antagonists, primary screen, luciferase luminescence, Sufu-KO-LIGHT cells, uHTS; Sufu-KO-LIGHT fibroblasts, Gli luciferase reporter luminescence; inhibition, % at 5 µM; actives 0.74% (n = 340,000);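 active means inhibition above about 55%, limit read from the data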;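 further: 0% = DMSO-treated cells and 100% = wells with medium but no cells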
Jurkat NFkB inh = inhibitors of induced NF-kB luciferase reporter, primary screen, TCR NF-kB activation inhibitor project, cell-based, luminescence, uHTS. Jurkat, PMA/ionomycin-induced NF-kB luciferase reporter. actives 0.53% (n = 330,000). inhibition, % at 4 µM; in the data active means inhibition above about 50%
Gli-Sufu confirm = Gli-SUFU pathway antagonists, confirmation, single concentration, luciferase luminescence, Sufu-KO-LIGHT cells; actives 40% (n = 2,500); shares compounds with Gli-Sufu antag; Gli luciferase reporter; inhibition, % at 5 µM;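 active means mean inhibition at 5 µM reaching about 45%, limit read from the data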;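 further: plate controls were DMSO-treated cells for no effect and wells lacking cells for full effect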
Gli cytotox = cytotoxicity in Sufu-KO-LIGHT cells, confirmation, cytotoxicity control for Gli-SUFU antagonist project, cell-based, ATP luminescence, single concentration; cytotoxicity, % at 5 µM; AID 651994, 2013; shares compounds with Gli-Sufu antag; actives 32% (n = 2,500);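 active means mean cytotoxicity at 5 µM above about 25%, limit read from the data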;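 further: cells exposed to compound overnight for roughly 16 to 18 hours; plate controls were DMSO wells with cells for no effect and medium without cells for full effect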
Wnt3a counter = Wnt3a reporter signal inhibition, confirmation, counter-screen for Gli-SUFU antagonist project, Wnt-LIGHT cells, luminescence, single concentration. shares compounds with Gli-Sufu antag. Wnt3a-driven luciferase reporter. inhibition, % at 6.25 µM. actives 20% (n = 2,500);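 active means mean inhibition above about 25%, limit read from the data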
Numbers without * were called inactive; / = no result shown.

SMILES	697 NFkB inh	Beta apoptosis	Gli-Sufu antag	Jurkat NFkB inh	Gli-Sufu confirm	Gli cytotox	Wnt3a counter
O=C(/C=C/c1cccc2ccccc12)c1ccncc1	/	32	52	/	47*	37*	16
COCCn1c(SCC(=O)/C=C2\N(C)c3ccccc3C2(C)C)nnc1-c1ccncc1	-4	80*	59*	7	34	2	-35
CC1(C)C(c2ccccc2)=NC(c2ccc(Br)cc2)N1O (stereo not drawn)	14	-2	8	2	/	/	/
Cc1ccc(-n2c(=S)sc3c(=O)n(-c4ccccc4F)c(SCC(=O)O)nc32)cc1C	-7	1	1	15	/	/	/
Cc1cc2cc(CN(CC3CCCO3)C(=S)Nc3ccccc3)c(=O)[nH]c2cc1C (stereo not drawn)	-19	9	63*	40	80*	50*	-1
CC(=O)c1cnc(Nc2ccccc2)s1	4	1	57*	-23	11	8	-92
CCC1(O)C(=O)OCc2c1cc1n(c2=O)Cc2cc3cc(O)ccc3nc2-1 (stereo not drawn)	/	/	52	/	64*	51*	-72
COc1ccc2cc(C(=O)N3CCN(c4ccccc4OC)CC3)[nH]c2c1	-4	-10	57*	7	31	3	-4
CCOc1ccc2cc(C(=O)NCc3ccccc3)c(=N)oc2c1	-12	-4	54	-2	8	13	-39
CN1/C(=C\C(=O)COC(=O)CNC(=O)c2ccc3ccccc3c2)C(C)(C)c2ccccc21	-10	40	51	-3	47*	14	8
O=C(Nc1ccccc1NC(=O)C1CCCO1)c1ccco1 (stereo not drawn)	12	-6	-9	9	/	/	/
C/C(=C\c1ccc(N)cc1)c1nc2ccccc2[nH]1	-19	-1	-71	-47	/	/	/
O=[N+]([O-])c1ccc(/C=[N+](\[O-])[C@@H]2CCCC[C@@H]2/[N+]([O-])=C/c2ccc([N+](=O)[O-])o2)o1	17	-12	76*	9	67*	-2	21
C/C(=N\NC(=O)c1nnn(-c2nonc2N)c1CN(C)c1ccccc1)c1ccc(O)cc1	-10	-7	-5	20	/	/	/
Cc1nn(C(C)C)c(C)c1CN1CCCC(C(=O)c2cccc(OC(C)C)c2)C1 (stereo not drawn)	-2	5	59*	22	17	24	-30
COc1cc(C(=O)Oc2ccc(/C=N/NC(=O)c3ccncc3)cc2)cc(OC)c1OC	-9	-2	-3	2	/	/	/
COCCn1nnnc1C(c1cccs1)N1CCN(c2ccccc2)CC1 (stereo not drawn)	-2	-9	2	-2	/	/	/
O=C1Nc2ccc(Br)cc2C12OCCO2	9	-16	1	-1	/	/	/
CCCCSc1nc2sc3c(c2c(=O)n1-c1ccc(C)cc1)CCN(C)C3	-54	134*	50	15	49*	21	-10
O=C(NC(=S)N1CCN(c2ccccc2)CC1)c1c(F)cccc1F	7	-2	-20	19	/	/	/
Cc1cc(C)c2nc(NNC(=O)c3ccc(S(=O)(=O)N4CCCC(C)C4)cc3)sc2c1 (stereo not drawn)	-25	107*	58*	2	17	9	-8
O=C(NCCc1ccccn1)c1ccc(OC2CCN(Cc3ccccn3)CC2)cc1	-49	-2	5	-14	/	/	/
CCOC(=O)C1=CN(Cc2ccco2)S(=O)(=O)N(CC)C1c1cccc(OC)c1 (stereo not drawn)	-5	/	52	/	10	22	-16
CCOC(=O)Nc1ccc2c(c1)N(C(=O)CN1CCN(C)CC1)c1ccccc1CC2	7	-4	51	-21	23	19	-6
N#Cc1ccc(OCC(=O)Nc2ccccc2NS(=O)(=O)c2cccs2)cc1	-5	-3	53	-11	16	6	-44
SMILES	697 NFkB inh	Beta apoptosis	Gli-Sufu antag	Jurkat NFkB inh	Gli-Sufu confirm	Gli cytotox	Wnt3a counter
O=C(CCN1CCOCC1)NNC(=S)NC(=O)c1ccccc1	-30	2	1	-31	/	/	/
COc1ccccc1/C=N\NC(=O)c1c(C)nc2ccc(Cl)cn12	1	-5	-2	3	/	/	/
COc1ccc(C(=O)Oc2c(C)occc2=O)cc1OC	14	-4	4	6	/	/	/
CCCCn1c(N)c(N(CC(C)C)C(=O)c2ccc(COc3ccccc3)o2)c(=O)[nH]c1=O	21	-3	10	-3	/	/	/
Cn1nc(C(F)(F)F)c(-c2cccc(C(F)(F)F)c2)c1NC(=O)c1nccnc1C(=O)O	6	-4	2	3	/	/	/
O=C(Cc1ccc(S(=O)(=O)N2CCOCC2)s1)Oc1ccc(F)cc1	5	0	96*	-8	9	25	9
CC(Sc1nc2cc([N+](=O)[O-])ccc2n1-c1ccc(F)cc1)C(=O)NCc1ccc2c(c1)OCO2 (stereo not drawn)	-15	6	13	11	/	/	/
CCOC(=O)C1CCCN(S(=O)(=O)NC[C@H]2O[C@@H](n3cnc4c(N)ncnc43)[C@H](O)[C@@H]2O)C1 (stereo partly drawn)	7	-10	3	-15	/	/	/
COc1ccccc1OCC(=O)Nc1ccc(C(N)=O)cc1	11	-10	69*	9	27	4	4
CC(=O)N1c2ccccc2S(=O)(=O)c2ccccc21	-21	-1	24	-10	/	/	/
COc1ccc(CC(=O)Nc2ccc(-c3noc(-c4cccc(OC)c4)n3)cc2)cc1	5	7	-17	3	/	/	/
COc1ccc2nc3sc(C(=O)N4CCN(C)CC4)cc3cc2c1	-3	-8	94*	-14	9	23	1
COc1cc(C(=O)OC2CCCCC2=O)cc(OC)c1C (stereo not drawn)	25	-14	4	8	/	/	/
O=C(Cc1ccc(Cl)cc1Cl)Nc1ccncc1Cl	-5	62	73*	18	49*	23	32*
C#CCOCCOCCOCCNc1nc(N2CCOCC2)nc(N2CCN(C(=O)CCCCCCCCCCNC(=O)[C@H]([C@@H](C)CC)n3cc(CCCCN=C(N)N)nn3)CC2)n1	-22	-6	-4	-6	/	/	/
CC(=O)c1cnc(Nc2cccc(Cl)c2Cl)s1	-34	1	-46	-44	/	/	/
CC(=O)c1cccc(N(CC(=O)NCCc2ccccc2)C(=O)c2csnn2)c1	-24	1	-12	2	/	/	/
NC(=S)n1[nH]c(-c2ccc([N+](=O)[O-])cc2)c(N=Nc2ccc(O)cc2)c1=O	10	/	3	20	/	/	/
